Reference: PubChem BioAssay (NCATS)
Active and inactive are the calls of the source. The call rests on the fitted dose curve; in most records, active means well fitted curve in the direction sought with a large enough effect; inconclusive means small, poorly fitted or top-dose-only effect, or effect the other way, or another doubt; inactive means no such curve, though single readings can be large or run the other way.

Assay: qHTS for inhibitors of adenylyl cyclases using a fission yeast platform: a pilot screen against the NCATS LOPAC library (AID 1347410)
Details: S. pombe CHP2027, fbp1-GFP fluorescence, 18 h; series mostly up to 57.5 µM
Procedure, shortened: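 S. pombe CHP2027 (AC9-GNAS-PDE4D2) carrying a PKA-repressed fbp1-GFP reporter was exposed to LOPAC compounds (final up to 57 µM) for 18 h at 30C in the dark, in EMM with histidine, lysine and uracil; GFP gain-of-signal read by laser scanning cytometry.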

Compound	outcome
CN1CC[C@@]2(C)c3cc(OC(=O)Nc4ccccc4)ccc3N(C)[C@@H]12	inactive
C[N+]1(C)CCN(c2ccccc2)CC1	inactive
OC1CCCCC1N1CCC(c2ccccc2)CC1 (configuration not stated)	inactive
CN1C2CCC1CC(OC(c1ccccc1)c1ccccc1N)C2 (configuration not stated)	inactive
N[C@@]1(C(=O)O)CC[C@@H](C(=O)O)C1	inactive
NNC(=O)c1ccc(O)cc1	inactive
C#CCN[C@H](C)Cc1ccccc1	inactive
C[N+](C)(C)CC#CCOC(=O)Nc1cccc(Cl)c1	inactive
Oc1ccc2c3c1O[C@H]1c4oc5ccccc5c4C[C@@]4(O)C(C2)N(CC2CC2)CCC314 (some centres not stated)	inactive
C[C@@H]1O[C@@H](O[C@H]2C[C@@H](O)[C@]3(CO)[C@@H]4C(CC[C@]3(O)C2)[C@@]2(O)CC[C@H]([C@@H]3COC(=O)C3)[C@@]2(C)C[C@H]4O)[C@H](O)[C@H](O)[C@H]1O (some centres not stated)	inactive
CP(=O)(O)C1=CCNCC1	inactive
NC(=O)CI	inactive
Cc1c2ccncc2c(C)c2c1[nH]c1ccccc12	inactive
NCCc1ccc(S(=O)(=O)F)cc1	inactive
NCCc1c[nH]c2ccc(C(N)=O)cc12	inactive
CC1(C(=O)O)C2CCC(O2)C1(C)C(=O)O (configuration not stated)	inactive
COc1ccc2c(c1)C13CCCCC1C(C2)N(C)CC3 (configuration not stated)	inactive
CCOC(=O)c1ncn2c1[C@@H]1CCCN1C(=O)c1cc(OC)ccc1-2	inactive
COc1ccc(CNC(=O)/C=C/c2ccc3[nH]cc(CCN(C)C)c3c2)cc1	inactive

Compound	outcome
CCCN(CCC)CCc1ccc(O)c(O)c1	inactive
OCc1cnc[nH]1	inactive
CC(N)c1cccc(Cl)c1Cl (configuration not stated)	inactive
CNc1ccc2oc(C[C@H]3O[C@@]4(CC[C@H]3C)O[C@H]([C@H](C)C(=O)c3ccc[nH]3)[C@H](C)C[C@H]4C)nc2c1C(=O)O	inactive
NCC(CP(=O)(O)O)c1ccc(Cl)cc1 (configuration not stated)	inactive
C[C@H](Cc1ccc2c(c1)OC(C(=O)O)(C(=O)O)O2)NC[C@H](O)c1cccc(Cl)c1	inactive
O=[N+]([O-])/C=C/c1ccc2c(c1)OCO2	inactive
CCCN(CCC)[C@H]1CCc2c(F)ccc(O)c2C1	inactive
NC(=O)COc1c(F)cc(SCCNS(=O)(=O)c2ccccc2)cc1F	inactive
C[N+]1(C)C2CCC1CC(OC(=O)c1c[nH]c3ccccc13)C2 (configuration not stated)	inactive
C=CCN1CCC23c4c5ccc(O)c4O[C@H]2C(=O)CC[C@@]3(O)C1C5 (some centres not stated)	inactive
NCCCP(=O)(O)O	inactive
CCCC[N+]1(C)C2CC(OC(=O)[C@H](CO)c3ccccc3)CC1C1OC12 (some centres not stated)	inactive
CCCN1CCC[C@@H](c2cccc(O)c2)C1	inactive
C=CCN1C[C@@H](C)N([C@H](c2ccc(C(=O)N(CC)CC)cc2)c2cccc(OC)c2)C[C@@H]1C	inactive
NC(N)=NOCC[C@H](N)C(=O)O	inactive
CC(C)(C)c1o[nH]c(=O)c1CC(N)C(=O)O (configuration not stated)	inactive
COc1ccc2c(c1O)-c1cccc3c1[C@@H](C2)N(C)CC3	inactive
